Assay [1] concerns Aerobactin synthetase IucA (Klebsiella pneumoniae). The experiment in a line: IucA aerobactin synthetase inhibitors, biochemical, Tocris library, absorbance (AID 1345561; call rule not given here;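 note: 100% = enzyme without compound and 0% = no enzyme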). To be noted: purified IucA enzyme assay, absorbance (OD) read-out; stronger effect = lower value;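 tested at 8 µM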.
Assay [2] is described as follows: growth inhibition of DIPG glioma cells, dose response, cell-based, SU-DIPG-XVII, MIPE5.0, CellTiter-Glo, qHTS (AID 1347060).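 For AC50: cells exposed to compound for 48 hours before viability readout.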 As to conditions: SU-DIPG-XVII viability, CellTiter-Glo ATP luminescence.
Assay [3] can be described thus: growth inhibition of DIPG glioma cells, dose response, cell-based, JHH-DIPG-1, MIPE4.0, CellTiter-Glo, qHTS (AID 1347062; cut-off not given, nearly all actives have AC50 up to about 27 µM). To be noted: JHH-DIPG-1 viability, CellTiter-Glo ATP luminescence. On the technique in general: ATP-based viability assays read luminescence as a measure of living cells.
Assay [4] can be described thus: viability loss in pontine glioma line – cell-based, SU-DIPG-XXV, MIPE5.0, CellTiter-Glo, qHTS, dose response (AID 1347065).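 Note: cells exposed to compound for 48 hours before ATP readout.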 As to conditions: CellTiter-Glo ATP luminescence.
Assay [5] in a line: SU-DIPG-VI glioma cell viability, MIPE4.0 library, CellTiter-Glo luminescence, qHTS (AID 1347066; cut-off not given, nearly all actives have AC50 up to about 30 µM;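 note: cells exposed to compound for 48 hours before readout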). To be noted: CellTiter-Glo ATP luminescence.
A short description of assay [6]: JHH-DIPG-1 glioma cell viability, MIPE5.0 library, CellTiter-Glo luminescence, qHTS (AID 1347067).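 Note: cells exposed to compound for 48 hours before readout.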 As to conditions: JHH-DIPG-1 glioma viability, CellTiter-Glo ATP luminescence.
A short description of assay [7]: sensitizers of A549 cells to miR-34 induction, primary screen, imaging, A549 dox-inducible miR-34, nuclei and caspase counts (AID 1347080;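 active = compounds whose cell count with miR-34 switched on is under 0.7 times the count with it off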). To be noted: A549 miR-34 inducible, Hoechst nuclei count, 48 h.
Assay [8] is described as follows: survival rescue of mitochondrial mutant cells in low glucose, primary screen, MELAS cybrids, Rieske KO mouse fibroblasts, CellTiter-Glo (AID 1508586;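 active = mean z-score across replicates of 1.96 or higher in either the MELAS or the Rieske mutant cell line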;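 note: z relative to plate mean and SD of compound and empty wells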).
Assay [9] can be described thus: viability rescue of complex I mutant cybrids, primary screen, cell-based, galactose medium, ATP luminescence (AID 1645843;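 active = z-score of at least 1.8 in each of two replicates, scored against plate mean and spread of sample wells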;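 note: positive z means more ATP and so rescue of galactose-driven cybrid death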). As to conditions: complex I mutant cybrid cells, 72 h, stronger effect = higher value.
A short description of assay [10]: growth inhibition of DIPG glioma cells, dose response, cell-based, SU-DIPG-XIII, MIPE4.0, CellTiter-Glo, qHTS (AID 1347061; cut-off not given, nearly all actives have AC50 up to about 37 µM;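 note: cells exposed to compound for 48 hours before readout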). To be noted: SU-DIPG-XIII viability, CellTiter-Glo ATP luminescence.
Assay [11] can be described thus: growth inhibition of DIPG glioma cells, dose response, cell-based, SU-DIPG-IV, MIPE4.0, CellTiter-Glo, qHTS (AID 1347063; cut-off not given, nearly all actives have AC50 up to about 30 µM;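 note: compound exposure lasted 48 hours before the viability readout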). To be noted: SU-DIPG-IV viability, CellTiter-Glo ATP luminescence.
Assay [12] is described as follows: SU-DIPG-XXV glioma cell viability, MIPE5.0 library, qHTS (AID 1347068; cut-off not given, nearly all actives have IC50 up to about 30 µM). For orientation: In qHTS, concentration-response curves come from the screen itself.
Assay [13] is described as follows: growth inhibition of DIPG glioma cells, dose response, cell-based, SU-DIPG-XIII, MIPE5.0, CellTiter-Glo, qHTS (AID 1347064; cut-off not given, nearly all actives have AC50 up to about 23 µM). As to conditions: SU-DIPG-XIII viability, CellTiter-Glo ATP luminescence.
Assay [14] can be described thus: liver-stage malaria parasite growth inhibition, primary screen, cell-based, HepG2, luciferase luminescence, HepG2 viability (AID 624349; in the data active = parasite load remaining mostly below about 12%, no sharp cut-off; inactive = mostly above about 10%;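 note: 100% = mean of DMSO negative control wells on the same plate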). To be noted: P. berghei liver stage in HepG2, luciferase luminescence, concentration not given here; parasite load remaining: stronger effect = lower value; viability: measured here: HepG2 viability without parasites.
[15] abbreviates: stronger effect = lower value, cell number ratio, induced over uninduced.
[16] abbreviates: measured here: relative caspase fold change +Dox/-Dox.
Setting [17] is: measured here: total cells with miR-34 induction, stronger effect = lower value.
Where [18] appears, read: measured here: total cells without miR-34 induction.
The mark [19] stands for this setting: MELAS cybrid survival, CellTiter-Glo 48 h, stronger effect = higher value.
[20] abbreviates: Rieske KO mouse fibroblast survival, CellTiter-Glo 72 h.

Molecules are shown by their SMILES. Values joined by “and” are separate entries in the source; they are usually repeats but may differ in a detail not shown here. Identical values can stand only once. Inconclusive results are not listed. Active and inactive are the calls of the source. Unless noted, no cut-off is given here; in the data, nearly all actives have AC50 up to about 26 µM.

The results in this text go back to PubChem BioAssay.

With `COc1cc2nccc(Oc3ccc(NC(=O)Nc4ccc(F)cc4F)c(F)c3)c2cc1OC`, in [1], the remaining activity (commonly the signal under treatment as a percentage of the control signal) is 115% (inactive). In addition, the AC50 (as a rule, the concentration at which the activity in the assay is half-maximal) is 5.25 µM (active) in [2], 3.32 µM (active) in assay [4] and 4.17 µM (active) in assay [6]. Further, the outcome in assay [3] and in assay [5] was inactive. Besides, the fold change in assay [7] (setting [15]) was 0.97 (inactive) and 0.906 (inactive); in assay [7] (setting [16]), 1.3 and 1.55. The cell count is 1960 and 2970 in [7] (setting [17]); 2020 and 3280 in [7] (setting [18]). The z-score is -0.553 (inactive) in [8] (setting [19]), 0.363 in assay [8] (setting [20]) and -0.37 (inactive) in [9].
On to `Fc1ccc(Cl)cc1-c1nc(Nc2ccncc2)c2nccnc2n1`, for which, in assay [1], the remaining activity was 110% (inactive). Besides, the AC50 in assay [2] is 23.5 µM (active). Also, the result in assay [10], in assay [3], in [11], in [5] and in assay [12] was inactive. Besides, the results for the fold change in [7] (setting [15]) and in [7] (setting [16]) were 0.904 (inactive) and 1.34, respectively. The values for the cell count in [7] (setting [17]) and in assay [7] (setting [18]) were 8670 and 9590, respectively. Moreover, the z-score in assay [9] was 1.11 (inactive).
Consider `CC(Oc1ccc(O)cc1)(P(=O)(O)O)P(=O)(O)O`, for which the remaining activity in assay [1] is 115% (inactive). Moreover, the call in assay [2], in [10], in assay [3], in assay [11], in assay [13] and in assay [5] was inactive. Also, the call in assay [6] and in [12] was inactive. The values for the fold change in [7] (setting [15]) and in [7] (setting [16]) were 0.98 (inactive) and 0.597, respectively. In addition, the figures for the cell count in assay [7] (setting [17]) and in assay [7] (setting [18]) were 9020 and 9200, respectively. Moreover, the z-score in assay [9] was -0.285 (inactive).
On to `CC[C@H](NC(C)C)[C@H](O)c1ccc(O)c2[nH]c(=O)ccc12`, for which the parasite load remaining in assay [14] was 42.5% (inactive). Further, in [14], the viability (commonly a read-out of living cells in per cent, often relative to untreated cells) turned out to be 102%. Besides, in assay [1], the remaining activity is 95.2% (inactive). Also, the outcome in assay [2], in assay [10], in assay [3], in assay [11], in assay [4] and in assay [5] was inactive. In addition, in assay [6], the call was inactive. Moreover, the fold change is 0.929 (inactive) and 0.941 (inactive) in [7] (setting [15]); 0.691 and 1.28 in [7] (setting [16]). Besides, the cell count in [7] (setting [17]) is 8730 and 10200; in assay [7] (setting [18]), 9400 and 10800. The z-score is -0.163 (inactive) in assay [8] (setting [19]); -0.0411 in assay [8] (setting [20]); 0.095 (inactive) and 0.72 (inactive) in assay [9].
In the case of `COc1cccc(-c2cc(=O)c3ccccc3o2)c1N`, the parasite load remaining in assay [14] was 29.3% (inactive). Further, the viability in assay [14] is 68.4%. Further, the remaining activity in assay [1] was 102% (inactive). The result in assay [2], in assay [10], in assay [3], in assay [13], in assay [4] and in [12] was inactive. The z-score in assay [8] (setting [19]) was -0.498 (inactive); in assay [8] (setting [20]), 1.33; in assay [9], -0.045 (inactive) and 0.145 (inactive).
Consider `Cc1cc(NC(=O)Nc2ccc(N(C)C)cc2)c2cc(F)cc(F)c2n1`, for which the remaining activity in assay [1] is 98.2% (inactive). Moreover, the molecule was called inactive in [2], in assay [10], in assay [3], in assay [13], in [5] and in [6]. Also, the result in assay [12] was inactive. For the same molecule, the fold change is 0.902 (inactive) and 0.887 (inactive) in assay [7] (setting [15]); 0.91 and 0.717 in assay [7] (setting [16]). Further, the cell count was 6380 and 7970 in assay [7] (setting [17]); 7070 and 8990 in [7] (setting [18]). For the same molecule, the z-score in assay [8] (setting [19]) is 1.11 (inactive); in assay [8] (setting [20]), -0.687; in [9], -0.32 (inactive).
On to `O=C1Nc2ccc(I)cc2/C1=C/c1cc(Br)c(O)c(Br)c1`, for which, in assay [1], the remaining activity is 117% (inactive). In addition, the outcome in assay [2], in assay [3], in assay [13], in [5] and in assay [6] was inactive. Further, the fold change in assay [7] (setting [15]) is 0.983 (inactive) and 1.01 (inactive) and 0.869 (inactive); in assay [7] (setting [16]), 1.44 and 1.3 and 0.748. The cell count in [7] (setting [17]) is 8580 and 4160 and 8980; in assay [7] (setting [18]), 8730 and 4120 and 10300. Further, the z-score in assay [9] was -0.635 (inactive) and -0.18 (inactive).
